# PubChem BioAssay AID504942 (Broad Institute, 2011)
# Entries with a potency or affinity are not part of this list. The source made the active and inactive calls. The rule behind the calls is not given here.
# Assay: HeLa cell cytotoxicity, dose response, cytotoxicity control, 48 h, plate reader, cherry-picks (AID 504942)
# Conditions: series mostly up to 38 µM
row,SMILES,outcome
1,O=C(NC1CCSC1)c1cccc(Cl)c1 (centres undefined),inactive
2,COc1ccc(N=C(C)C2=C(O)CSC2=O)cc1,inactive
3,N#CC(c1ccc(Cl)cc1)c1cccc(Cl)n1 (centres undefined),inactive
4,Cc1ccc2scc(CN3CCCC3)c2c1,inactive
5,O=C1C2C(C(=O)N1Cc1ccco1)C1C=CC2C12CC2 (centres undefined),inactive
6,Cn1cccc1C(C#N)c1ccccc1C#N (centres undefined),inactive
7,CCNC(=O)COc1ccc2ccccc2c1,inactive
8,N#CC(c1ccc(Cl)cc1)c1ccc(Cl)nn1 (centres undefined),inactive
9,COC(=O)c1cc(-c2ccc(Br)cc2)on1,inactive
10,N#CN(Cc1ccccc1)Cc1ccccc1,inactive
11,O=C(NC1CCCC1)c1cc(Cl)ccc1[N+](=O)[O-],inactive
12,Cc1ccc(C(C#N)c2ccc(Cl)nn2)cc1 (centres undefined),inactive
13,COc1ccc(N2CCN(C(=O)c3ccc(Br)o3)CC2)cc1,inactive
14,CCOC(=O)/C=C(\C)Sc1cc(=O)oc2ccccc12,inactive
15,Cc1cc(NC(=O)c2cc([N+](=O)[O-])cc([N+](=O)[O-])c2C)no1,inactive
16,CC(C)CCNC(=O)c1cccc(Cl)c1,inactive
17,CCOC(=O)CC(C#N)c1cn(C)c2ccccc12 (centres undefined),inactive
18,CCOC(=O)c1ccc(-c2ccc(C=O)o2)cc1,inactive
19,O=C(c1cccc([N+](=O)[O-])c1)N1CC2C3C=CC(C3)C2C1 (centres undefined),inactive
20,N#CC(Sc1ccccn1)c1ccc(Cl)cc1 (centres undefined),inactive
21,CSC1=N/C(=C\C=C\c2cccs2)C(=O)S1,inactive
22,CO/N=C/c1cn(-c2ccc(Cl)cc2)nn1,inactive
23,CCCNS(=O)(=O)c1ccc(OC)c(Cl)c1Cl,inactive
24,COC(=O)c1cc(-c2ccc(OC)cc2)on1,inactive
25,N#Cc1cc(-c2ccccc2)cnc1Cl,inactive
26,N#CC(c1ccc(Cl)nn1)c1ccccc1Cl (centres undefined),inactive
27,O=S1(=O)CCOC[C@H](c2ccccc2)N1Cc1cccc(Cl)c1,inactive
28,COc1ccc(C(C#N)c2ccc(Cl)nn2)cc1 (centres undefined),inactive
29,O=C(NC1CCCC1)c1cccc(Cl)c1,inactive
